Measurements taken from PubChem BioAssay AID588493 (Sanford-Burnham Center for Chemical Genomics, 2011).
In all, about 360,000 compounds went through this assay and about 2,100 (0.58%) were called active. The sample holds actives, similar compounds and a random draw of the others, so the mix is not that of the screen.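 Rule for the calls: active = inhibition at 20 µM, scaled to each plate's controls, above about 33% (limit read from the data); inactive = the rest.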

Biological target: 26S proteasome non-ATPase regulatory subunit 14 (Homo sapiens) (UniProt O00487)
Assay: inhibition of 26S proteasome subunit Rpn11 – biochemical, fluorescence polarization, uHTS, primary screen (AID 588493)
Conditions: human 26S proteasome, Ub4-pepOG fluorescence polarization; at 20 µM; stronger effect = higher value; 20S core pre-blocked with epoxomicin

Chain of 26S proteasome non-ATPase regulatory subunit 14 (Homo sapiens) (O00487 whole entry, looked up): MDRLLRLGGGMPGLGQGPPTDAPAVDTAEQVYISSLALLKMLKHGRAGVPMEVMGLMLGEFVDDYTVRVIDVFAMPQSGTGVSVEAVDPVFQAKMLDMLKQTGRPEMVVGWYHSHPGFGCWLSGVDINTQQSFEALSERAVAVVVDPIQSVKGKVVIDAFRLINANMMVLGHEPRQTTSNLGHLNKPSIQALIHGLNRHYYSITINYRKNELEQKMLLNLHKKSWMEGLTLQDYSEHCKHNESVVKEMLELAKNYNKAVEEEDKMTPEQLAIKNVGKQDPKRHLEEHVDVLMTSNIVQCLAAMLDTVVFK

inhibition, inactive:
O=[N+]([O-])c1ccc(C(S(=O)(=O)Cc2ccccc2)S(=O)(=O)Cc2ccccc2)cc1 -4%, CCS(=O)(=O)C1=NSC2=NC(=O)/C(=C\c3ccc(OS(=O)(=O)c4ccccc4)cc3)C(=N)N21 22.6%, CCNC(=O)C1(C)CCCN(Cc2noc(-c3ccccc3OC)n2)C1 (stereo unspecified) 2.1%, CCOc1ccc(CN2CCN(Cc3ccc4cc(F)ccc4n3)CC2CCO)cc1 (stereo unspecified) -0.7%, CCCOC(=O)c1ccc(N2C(=O)c3ccccc3C2=O)cc1 0.9%, CC(=O)Nc1ccc(NC(=O)CSCc2cnn(-c3ccccc3)c2-n2cccc2)cc1 -1.2%, COc1ccc(-c2cn(-c3ccc(C)cc3)c(=O)n2CC(=O)Nc2ccc(OC)c(OC)c2)cc1 6.4%, Cc1ccc(NC(=O)NNC(=O)c2sccc2-n2cccc2)cc1 -1.9%, CC(C)(C)c1ccc(C(=O)NCc2ccco2)cc1 0.7%, Cc1ccc(CCNC(=O)CN2C(=O)CSc3ccc(S(=O)(=O)N4CCOCC4)cc32)cc1 -1.8%, Cc1ccc(NC(=O)CN(C)Cc2ccc(F)cc2)c([N+](=O)[O-])c1 -8.1%, CC(=O)n1cc([C@H]2C=C(C(=O)N3CCOCC3)O[C@@H](OCc3ccc(CO)cc3)C2)c2ccccc21 3.9%, Cc1cccc(C(=O)N2CCC(c3nc4ccccc4s3)CC2)c1 -7.6%, Cc1cc(C)cc(NC(=S)NCCCN2CCOCC2)c1 0.3%, N#CC(C(=O)c1ccc(S(=O)(=O)N2CCCCCC2)cc1)c1nc2ccccc2[nH]1 (stereo unspecified) 13.9%, COc1ccc(OC(C)C(=O)Nc2cccnc2)cc1 (stereo unspecified) -6%, O=C(CCS(=O)(=O)c1ccc(Br)cc1)NCCc1ccc(Cl)cc1 -2.9%, COc1ccc2[nH]c(=O)c(CNc3ccc(C)c(C)c3)cc2c1 -2.9%, CCCCC(C(=O)NC(C)(C)C)N(Cc1ccccc1)C(=O)c1snc(C(N)=O)c1N (stereo unspecified) -1.4%, CCCCN(C(=O)C1CCC1)c1c(N)n(Cc2ccccc2)c(=O)[nH]c1=O -10.9%, CCOc1ccc(C(=O)Nc2ccc(S(=O)(=O)NCC3CCCO3)cc2)cc1OCC (stereo unspecified) -3.2%, O=C(CN1C(=O)CC(c2ccccc2)S(=O)(=O)c2ccccc21)NC1CCCC1 (stereo unspecified) -1.6%, Cc1cccc(OCCC(=O)Nc2cc(S(=O)(=O)N3CCCCC3)ccc2N2CCOCC2)c1 2%, CCOC(=O)c1ccc(-n2c(CCC(=O)O)ccc2-c2ccccc2)cc1 1.9%, O=C(NCc1ccco1)C1CCCN(S(=O)(=O)c2cnc[nH]2)C1 (stereo unspecified) -5.5%, CCN(CC(=O)NCc1cccs1)S(=O)(=O)c1ccc(NC(C)=O)cc1 -1.7%, Cc1ccc2c(c1)nnc1nnc(SCC(=O)O)n12 -12%, CCOc1ccc(-c2nc(C)sc2CC(=O)O)cc1 -1.6%, Cn1c2ccc(F)cc2c2nnc(NN)nc21 5.1%, CCCn1nc(C(=O)NNC(=O)CSCC(=O)Nc2cc(C)on2)c2ccccc2c1=O 2.6%, Cc1cc(C)c2cc(CN(Cc3cccs3)Cc3nnnn3CC3CCCO3)c(=O)[nH]c2c1 (stereo unspecified) -19.3%, O=C(Cc1ccccc1)NNC(=O)C1CCN(c2ncccn2)CC1 -1.3%, CCN(c1ccccc1)S(=O)(=O)c1cc2c(cc1C)n(C)c(=O)c(=O)n2C -1.8%, COc1ccc(CCNC(=O)CCNS(=O)(=O)c2cc(Br)cnc2N)cc1OC 0.1%, Cc1nc2nc(COc3ccccc3)[nH]n2c(=O)c1C 3.7%, CC(O)c1nc2ccccc2n1Cc1ccc([N+](=O)[O-])cc1 (stereo unspecified) 1.9%, O=C(c1cc(-c2ccc(Cl)s2)nc2ccccc12)N1CCOCC1 -0.8%, COc1ccc(C(CC(=O)Nc2ccc(C)cc2)NC(=O)C(F)(F)F)cc1 (stereo unspecified) -7.5%, COc1ccc(CNc2c(CO)cnc3c2cnn3C)cc1 -6.6%, CC(=O)N1c2ccccc2N(Cc2ccc([N+](=O)[O-])cc2)C(=O)C1(C)C -1.8%, Cc1ccc(Cl)cc1NC(=O)COC(=O)C1CCCCC1 -8.8%, Cn1c(C(=O)N2CCC(C(N)=O)CC2)cc2c(=O)n(C)c3ccccc3c21 -3.7%, Cc1ccc(Nc2nnc(SC(C)C(=O)NC3CC3)s2)cc1 (stereo unspecified) 4.1%, COc1ccc(CN2[C@@H](CC(=O)O)c3cc(F)ccc3S2(=O)=O)cc1 -5.9%, O=C(N1CCOCC1)N1CCOCC1 -1.2%, CCn1cc(C(=O)OCC(=O)Nc2cccc(C)c2)c(=O)c2ccc(C)nc21 -1.5%, CC(=O)c1ccc(NC(=S)N(Cc2ccccc2)C(C)C2CC2)cc1 (stereo unspecified) 8.8%, CN(Cc1ccccc1F)c1cc2c(c3c1ccn3C)C1CCC2O1 (stereo unspecified) 7.9%, CC(C)C(NC(=O)c1cccc(S(=O)(=O)N2CCOCC2)c1)C(=O)NCCc1ccccn1 (stereo unspecified) -2.1%

inhibition, active:
CN(C)CCOC1c2ccccc2-c2ccccc21 95.3%, N#Cc1ccc(C(=O)Nc2cccc3cccnc23)c(F)c1 102%, O=C(CSc1nc2ccccc2c(=O)[nH]1)Nc1nc(-c2ccc(Br)cc2)cs1 132%, COc1cc(/C=C2/SC(=S)N(Cc3ccccc3)C2=O)cc(OC)c1O 49.6%, Cc1ccc(NC(=O)CN2CCc3ccccc3C2)cc1 90.1%, CCN1CCCC1CNC(=O)c1cc2c(=O)n(C)c3ccccc3c2n1C (stereo unspecified) 66.2%, Oc1c(CN2CCCC2)cc(COCc2ccccc2)c2cccnc12 49.9%, COc1ccc2[nH]c3c(C)c4cc[n+](C)cc4c(C)c3c2c1 88.8%, CCCS(=O)(=O)N1CCCC(C(=O)NCc2ccco2)C1 (stereo unspecified) 34.7%, CCC(C)Cn1c(O)cc2nn(-c3nc4ccccc4s3)c(=O)c-2c1C (stereo unspecified) 95.3%, CCC/C=C(\CCC)C(NC(=O)Cc1ccccc1)c1ccc(C(=O)OC)cc1 (stereo unspecified) 40.7%, Cc1cc(/C=N/Nc2ccc([N+](=O)[O-])cn2)c(C)n1-c1cccc(C(=O)O)c1 49%
